Most compounds without a hit are left out; they make up all but 4% or so of the library.
MITF act = MITF TRPM1 promoter activation in melanoma cells. SK-MEL-5 TRPM1-promoter luciferase, 24 h; % of positive control, neutral wells = 0. activation, % at 12.5 µM. hit rate 0.75% among 300,000;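 active means mean activation of at least 80% with every replicate also reaching 80%; inconclusive means mean reaches 80% but some replicate falls short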;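 further: 0% = neutral control wells and 100% = parthenolide positive control wells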
esBAF inh = blocks esBAF chromatin remodeling in mouse ES cells; reporter increase, % at 12.5 µM; Bmi1-luciferase knock-in reporter, 24 h; 100% = twice the neutral-well signal; hit rate 2% among 350,000; in the data active means activation above about 40%; inconclusive means no clear call, values can overlap the other calls;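 further: 0% = median of the plate's neutral control wells and 100% = double that signal; a rise in the Bmi1 reporter signal indicates esBAF inhibition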
Wnt act = activates Wnt/beta-catenin signaling in a reporter cell assay | hit rate 1.2% among 300,000 | activation, % at 9.35 µM | activator, plate reader | AID 743398; in the data active means activation above about 30%, passing the limit was not always enough; inconclusive means no clear call, values can overlap the other calls;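 further: 0% = neutral control wells and 100% = positive control wells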
MITF TRPM1 inh = reduces MITF-dependent TRPM1 promoter luciferase signal. hit rate 0.83% among 330,000. inhibition, % at 12.5 µM. AID 488899. SK-MEL-5 TRPM1 promoter luciferase, 24 h;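 active means mean inhibition across replicates of 60% or more, whatever share of single replicates reaches that level; inconclusive means some that reach 60%, reason not given; inactive means mean inhibition across replicates below 60%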
PAX8 reporter = lowers PAX8-driven luciferase in RMG-I cells | hit rate 1.2% among 360,000 | inhibition, % at 12.6 µM | RMG-I TPO-luciferase reporter, SteadyGlo, 24 h;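 active means mean replicate inhibition at least 60% with every replicate also reaching 60%; inconclusive means only one of the two criteria is met; inactive means mean below 60% and not all replicates reaching 60%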;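 further: luciferase light reporting Pax8 driven TPO promoter activity; plate controls were median of neutral control wells for no effect and mitoxantrone controls for full effect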
EWS-Fli block = inhibitors of EWS/Fli oncoprotein transcriptional activity. A673 NR0B1-luciferase reporter, viability-normalised. inhibition, % at 12.6 µM. hit rate 0.67% among 350,000;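 active means mean inhibition of at least 50% after viability correction, with every replicate also passing that limit; inconclusive means mean reaches 50% but only one of two replicates passes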;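 further: firefly luciferase signal divided by Alamar Blue viability fluorescence both relative to DMSO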
Starred values were filed as active, the others as inactive; u = inconclusive; x = not tested or not shown.

SMILES	MITF act	esBAF inh	Wnt act	MITF TRPM1 inh	PAX8 reporter	EWS-Fli block
CNC[C@H]1Oc2ncc(Br)cc2C(=O)N([C@@H](C)CO)C[C@@H]1C	x	3.7	x	x	4.3	-3.0
c1csc(-c2nc(-c3ccc(-c4ccon4)s3)no2)c1	38.3	x	41.7*	-45.9	-136.9	-11.4
CCS(=O)(=O)Nc1ccc2c(c1)C(=O)N(C)C[C@@H](OC)[C@H](C)CN(C(=O)COC)[C@H](C)CO2	x	-10.6	x	x	-7.8	0.6
CCOC(=O)N1CCN(S(=O)(=O)/C=C/c2ccccc2)CC1	x	-6.4	x	-3.5	-3.4	x
CC(=O)Nc1sc2c(c1-c1nc3ccccc3s1)CCN(C(C)C)C2	-75.5	-76.1	x	77.3*	x	x
CO[C@H]1CN(C)C(=O)c2cc(NS(C)(=O)=O)ccc2OC[C@H](C)N(C(=O)CN(C)C)C[C@@H]1C	x	-0.8	x	x	x	6.6
COc1ccc(O)c(C(=O)CC(=O)c2cccnc2)c1	62.3	19.6	34.1*	-60.3	-102.5	-41.2
COCC(=O)Nc1nnc(-c2ccc(C(C)(C)C)cc2)s1	90.6*	-18.0	0.9	-95.1	-102.1	-33.6
Clc1ccc(OCc2cn3cccnc3n2)c2ncccc12	34.9	57.4*	x	-33.5	x	x
CCc1ccc(C(=O)NC2CCCCC2)s1	96.4*	30.8	x	-98.0	x	x
C[C@H]1CN([C@@H](C)CO)C(=O)Cc2cc(NS(=O)(=O)c3cccs3)ccc2O[C@H]1CN(C)S(=O)(=O)c1ccc(F)cc1	x	x	x	x	x	-16.7
CCCC#Cc1ccc(CC[C@H]2O[C@H]3CC[C@@H](CO)O[C@H]3C[C@H]2n2cc(C(C)(C)O)nn2)cc1	x	x	x	x	-3.2	-5.9
Cc1ccc2oc(C(=O)Nc3ccc(S(=O)(=O)Nc4onc(C)c4C)cc3)c(C)c2c1	4.3	59.3*	0.1	-4.4	8.0	-1.5
c1ccc(CN2CCOCC2)nc1	6.1	x	-3.9	-7.3	3.1	0.6
COC(=O)C1=C(C)N(Cc2ccccc2)C(=NCc2cccc(C(F)(F)F)c2)N[C@H]1c1cccc(F)c1	-92.4	-3.9	-12.9	93.6*	59.5	38.8
C[C@@H]1CN([C@H](C)CO)C(=O)c2cccc(NS(=O)(=O)c3cccs3)c2O[C@@H]1CN(C)Cc1ccc(-c2ccccc2)cc1	x	-3.4	x	x	-13.1	-3.4
O=C(c1ccc2c(c1)OCO2)N1CCN(c2ccccc2)CC1	6.4	4.0	3.7	-8.1	x	x
N/C(=N\OC(=O)Nc1ccccc1)c1ncc([N+](=O)[O-])s1	-67.7	-1.8	5.3	68.5*	42.1	17.2
O=C(Oc1c(Cl)cc(Cl)c2cccnc12)c1ccco1	-16.7	x	x	23.8	x	x
Cc1ccc(S(=O)(=O)N(C)C[C@H]2Oc3ccc(NC(=O)Nc4ccc5c(c4)OCO5)cc3CC(=O)N([C@@H](C)CO)C[C@@H]2C)cc1	x	-1.4	x	x	-3.9	5.2
Cc1ccc2cc(NC(=O)c3cccc(F)c3)ccc2n1	x	15.8	49.7*	-75.9	-122.5	-83.6
CN1C(=O)c2cc(NC(=O)c3cccc(Cl)c3)ccc2OC[C@H]2O[C@H](CC(=O)NC3CCCCC3)CC[C@@H]21	x	4.1	x	x	69.9*	0.4
COc1ccc(S(=O)(=O)N(C)C[C@H]2Oc3ncc(C#CC4(O)CCCC4)cc3C(=O)N([C@H](C)CO)C[C@H]2C)cc1	x	4.1	x	x	-9.5	-3.9
CC(C)CC1C(=O)N(Cc2cn(CCC3OCCCO3)nn2)CCS(=O)(=O)N1Cc1ccc(-c2ccc(Cl)nc2)cc1 (stereo not drawn)	x	58.2*	5.5	x	-57.5	-35.3
C=CCn1c(SCC(=O)c2[nH]c(C)c(C(=O)OCC)c2C)nc2scc(-c3ccc(OC)cc3)c2c1=O	-81.6	x	0.0	81.9*	-1.5	38.0
SMILES	MITF act	esBAF inh	Wnt act	MITF TRPM1 inh	PAX8 reporter	EWS-Fli block
O=[N+]([O-])c1cccn2cc(-c3ccc(Br)cc3)nc12	38.5	57.7*	13.1	-38.3	-68.7	-70.4
CN1C(=O)c2cc(NC(=O)c3cccs3)ccc2OC[C@H]2O[C@H](CC(=O)NCC(F)(F)F)CC[C@H]21	x	7.7	x	x	14.7	-0.6
C[C@@H]1CN([C@H](C)CO)C(=O)c2cc(-c3cccnc3)cnc2O[C@H]1CN(C)C(=O)Nc1ccc2c(c1)OCO2	x	2.7	x	x	x	-7.4
CCC(CO)Nc1ccn2nc(-c3ccccc3)cc2n1 (stereo not drawn)	x	69.2*	-2.4	x	-226.0	-103.3
O=C(C1CCCC1)N1CC2(C1)[C@H](c1ccccc1)[C@H](CO)N2C(=O)CC1CC1	x	x	x	x	x	2.7
O=C(NCCc1ccc(Cl)cc1)c1ccc2c(c1)OCO2	46.0	x	37.2*	-44.5	-181.0	-48.7
CO[C@@H]1CN(C)C(=O)c2ccc(NC(C)=O)cc2OC[C@H](C)N(C(=O)Cc2ccccn2)C[C@H]1C	x	-2.1	x	x	x	1.9
COc1ccc(N/N=C(\C#N)C(=N)N2CCCCC2)cc1	56.7	65.1*	22.5	-56.0	-80.0	-69.6
CC1CCN(Cc2c(C(=O)N/N=C/c3cc(Cl)ccc3O)nnn2-c2nonc2N)CC1	-36.3	-60.4	-4.7	35.4	5.3	19.2
COc1ccc(-c2nc3c(Br)c(N)c(Br)cc3o2)cc1	-0.3	x	24.5	0.8	x	-31.9
C[C@@H]1CN([C@H](C)CO)C(=O)c2cccc(NC(=O)c3nc4ccccc4s3)c2O[C@H]1CN(C)C(=O)NC1CCCCC1	x	2.6	x	x	x	8.6
CC(C)NC(=O)N(C)C[C@@H]1Oc2ccc(NC(=O)C3CC3)cc2C(=O)N([C@H](C)CO)C[C@@H]1C	x	-3.3	x	x	-11.0	-3.6
O=C(/C=C/c1ccc(Cl)c(Cl)c1)Nc1cccnc1	u	41.8*	2.4	-84.3	-23.3	-80.8
CCOC(=O)c1cc2c(=O)c3ccccc3oc2nc1C	27.8	18.2	11.3	-16.3	-14.7	-74.7
CN(Cc1ccccn1)C(=O)c1ccc2nc(Cc3cccc(Cl)c3)oc2c1	16.5	x	0.2	-12.3	-6.5	-6.9
Cc1ccc(C)c(-n2ccnc2SCC(=O)Nc2cccc(S(=O)(=O)NC3=NCCC3)c2)c1	-7.6	-0.8	47.3*	5.9	4.1	-3.3
C[C@H](O)C#Cc1cnc2c(c1)C(=O)N([C@H](C)CO)C[C@H](C)[C@@H](CN(C)CC1CCOCC1)O2	x	-3.8	x	x	-9.3	-8.3

Compound activity deposited in PubChem by Broad Institute.
